In PubChem BioAssay (NCI):
The panel holds about 83,000 compounds, 20% with a hit somewhere; the sample as a whole holds those more often.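 Values shown are percent growth following 48 h exposure of cells in 96-well plates to a single concentration of compound; below 10 was considered active.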 Unmarked numbers belong to inactive results. The source made the active and inactive calls.

How the values were obtained:
Assay in all cases: NCI-60 one-dose screen, 48 h (100 = growth as untreated, 0 = no growth, -100 = all killed)
Settings in all cases: 10 µM
[1] = tested on: HCT-15 colon
[2] = tested on: HT29 colon
[3] = tested on: SNB-75 CNS
[4] = tested on: SNB-19 CNS
[5] = tested on: U251 CNS
[6] = tested on: PC-3 prostate
[7] = tested on: SK-MEL-5 melanoma
[8] = tested on: UACC-62 melanoma
[9] = tested on: LOX IMVI melanoma
[10] = tested on: SK-MEL-28 melanoma
[11] = tested on: SK-MEL-2 melanoma
[12] = tested on: EKVX NSCLC
[13] = tested on: UO-31 renal
[14] = tested on: TK-10 renal
[15] = tested on: ACHN renal
[16] = tested on: A498 renal
[17] = tested on: CCRF-CEM leukemia
[18] = tested on: MOLT-4 leukemia
[19] = tested on: SN12C renal
[20] = tested on: CAKI-1 renal

SMILES	growth [1]	growth [2]	growth [3]	growth [4]	growth [5]	growth [6]	growth [7]	growth [8]	growth [9]	growth [10]	growth [11]	growth [12]	growth [13]	growth [14]	growth [15]	growth [16]	growth [17]	growth [18]	growth [19]	growth [20]
O=C(CN(C1CCCCC1)C1CCCCC1)Nc1ccc(S(=O)(=O)c2ccc(NC(=O)CN(C3CCCCC3)C3CCCCC3)cc2)cc1	-33.7% (active)	-84.2% (active)	55.8%	11.1%	-75.9% (active)	-80% (active)	-76.5% (active)	-20.9% (active)	-81% (active)	12.2%	-35.4% (active)	-43.6% (active)	10.2%	56.1%	-33% (active)	89.4%	-59.7% (active)	-25.2% (active)	–	–
COc1ccc(-c2cc(-c3ccc(Cl)cc3)nc(SCCCC(=O)NO)n2)cc1	14.5%	13.3%	-6% (active)	13.5%	5.21% (active)	0.504% (active)	-52.5% (active)	-57.2% (active)	-24.9% (active)	31.9%	0.495% (active)	–	-40.9% (active)	13.8%	2.98% (active)	-19% (active)	–	9.27% (active)	2.49% (active)	-0.0585% (active)
CC[C@@H](C(=O)[C@H](C)[C@H](O)[C@@H](C)[C@H]1O[C@H]([C@@H](CC)C(=O)O)CC[C@H]1C)C1O[C@]2(C=C[C@@H](O)[C@]3(CC[C@@](C)([C@H]4CC[C@](O)(CC)[C@H](C)O4)O3)O2)[C@H](C)C[C@@H]1C (some centres not stated)	25.7%	26.1%	-12.7% (active)	-13.3% (active)	14.2%	27.5%	-99.2% (active)	-92.2% (active)	29.3%	-93% (active)	13.7%	–	34.5%	56.5%	31.2%	-69.6% (active)	–	17.3%	11.8%	22.2%
CC[C@@H](C(=O)[C@@H](C)[C@@H](O)[C@H](C)[C@@H]1O[C@@H]([C@@H](CC)C(=O)N(CC)CC)CC[C@@H]1C)C1O[C@]2(C=CC(=O)[C@]3(CC[C@@](C)([C@H]4CC[C@](O)(CC)[C@H](C)O4)O3)O2)[C@H](C)C[C@@H]1C (some centres not stated)	11%	13.1%	30.2%	23.4%	6.72% (active)	7.83% (active)	-42.9% (active)	13%	34.3%	19.5%	11.4%	19.6%	0.811% (active)	29.1%	6.1% (active)	–	–	22.7%	–	7.58% (active)
COc1cc(-c2ccc(N=Nc3ccc4c(S(=O)(=O)O)ccc(N)c4c3O)c(OC)c2)ccc1N=Nc1ccc2c(S(=O)(=O)O)ccc(N)c2c1O	110%	105%	70.9%	110%	107%	98.7%	105%	111%	102%	103%	102%	–	–	121%	103%	124%	105%	122%	–	–
O=C1/C=C/[C@@H](O)[C@@H]2C[C@@H](O)C[C@H]2/C=C/CCC[C@H](CCc2ccc(C(F)(F)F)cc2)O1	-3.05% (active)	-36.7% (active)	-13.5% (active)	17.6%	12.1%	8.76% (active)	-87.2% (active)	6.89% (active)	-71.8% (active)	2.07% (active)	–	3.27% (active)	1.2% (active)	-40% (active)	8.15% (active)	-29.7% (active)	-11% (active)	-21.5% (active)	1.34% (active)	8.3% (active)
COc1ccc(CCN2CCC(Nc3nc4ccccc4n3Cc3ccc(F)cc3)CC2)cc1	-23% (active)	-53.6% (active)	-29.9% (active)	40.6%	-70.9% (active)	29.4%	-100% (active)	-85.6% (active)	-87.9% (active)	-76.7% (active)	–	45.1%	-19.8% (active)	-6.61% (active)	12.5%	-9.07% (active)	-13.6% (active)	-40.7% (active)	34.1%	-1.28% (active)
CS(=O)(=O)c1nccc(-c2c(-c3cccc(OCCc4ccccc4)c3)nc3sccn23)n1	108%	99.7%	98.4%	92.6%	99.4%	86.9%	78.3%	85.9%	94.2%	112%	107%	–	71.5%	–	101%	91.7%	91.3%	84.5%	95.5%	85.7%
COc1ccc(Cc2cnc(N)nc2N)cc1OC	101%	99%	79.4%	100%	97.1%	88.6%	101%	96.9%	97%	119%	–	115%	78%	110%	96.5%	73.4%	102%	104%	96.1%	89.1%
